About 810 (68%) of roughly 1,200 compounds were called active. No rule for the calls is given here. So high a share suggests a set chosen from earlier hits. Not all results are given here. Results with a measured potency or affinity are listed apart.
assay: reducers of TRPM1 reporter luminescence, concentration series – cell-based, SK-MEL-5, cherry-picked, set 3, MITF inhibitor project, dose response (AID 493073); details: SK-MEL-5 TRPM1 promoter luciferase, 24 h; series mostly up to 35 µM

Structure (SMILES)	outcome
O=C(CSc1nc2ccccc2[nH]1)c1ccc2c(c1)OCO2	inactive
O=C(Nc1ccc(Br)cc1)c1ccc2c(c1)OCO2	inactive
CCOc1ccc2cc(C#N)c(SCC(=O)OC)nc2c1	inactive
CC(=O)Nc1ccc(-c2nc3ccccc3o2)cc1	inactive
Cc1occc1C(=O)N/N=C/c1ccc(OCc2ccccc2)cc1	inactive
CCc1nc2oc3ccccc3c(=O)c2cc1C(=O)OC	inactive
Cc1nc(-c2ccccn2)sc1C(=O)Nc1ccc(F)cc1F	inactive
COc1ccc(-c2csc(Nc3ccccn3)n2)cc1OC	inactive
COCn1c(COc2ccccc2)nc2ccccc21	inactive
Cc1ccc(-n2cc(CNCCCn3cccn3)c(-c3cccc(C)c3)n2)cc1	inactive
Cc1oc(=O)c(NC(=O)c2ccccc2)cc1C(=O)c1ccccc1	inactive
CN(C)c1ccc(/C=N/N2CCN(c3ccccn3)CC2)cc1	inactive
CN(C)c1ccc(NC(=O)Nc2ccc3c(c2)nnn3C)cc1	inactive
CN(C)c1ccc(CNc2ccccn2)cc1	inactive
CC(C)OC(=O)CSc1nc2cc3c(cc2cc1C#N)OCO3	inactive
O=C(Nc1ccc(N2CCOCC2)c(Cl)c1)c1cccc(F)c1	inactive
Cc1ccc(N2C(=O)c3ccc(N)cc3C2=O)cc1C	inactive

Structure (SMILES)	outcome
Oc1ccc(-c2nnc(SCC3CCCCC3)o2)cc1	inactive
CCCC1=Nc2cc(C(=O)NCCN3CCCC3)ccc2Sc2ccccc21	inactive
COc1ccc(C[C@H]2CN3C(=NC[C@@H]3C(C)C)N2CCNC(=O)c2ccc(C)c(Br)c2)cc1	inactive
CCN1CCN(CCCNC(=O)c2ccc3c(Cl)c4c(nc3c2)CCCC4)CC1	inactive
COc1ccc(/C=C2\Sc3ccc(C(=O)NCCN4CCCCCC4)cc3N(C)C2=O)cc1	inactive
Cc1ccc(-c2noc(-c3ccno3)n2)cc1	inactive
O=C(NCc1ccc2c(c1)OCO2)c1cc(=O)[nH]c2ccccc12	inactive
Cc1ccc2[nH]c(=O)c(CN(CCCN(C)C)C(=O)Nc3cccc(Cl)c3)cc2c1	inactive
Nc1c(N(CCC2=CCCCC2)C(=O)COc2ccc(F)cc2)c(=O)[nH]c(=O)n1Cc1ccccc1	inactive
O=C(NCc1csc(-c2cccs2)n1)C1CCC1	inactive
O=C(Nc1ccc(Cl)cc1)OCc1ccccn1	inactive
CCOc1ccc(NC(=O)c2ccc3snnc3c2)cc1	inactive
O=C(Nc1ccc2c(c1)OCCO2)c1cccc(Cl)c1Cl	inactive
O=C(Nc1ccc2c(c1)OCCO2)c1ccoc1	inactive
O=C1CN(c2ccccc2)C(=S)N1C(=O)c1ccccc1	inactive
COc1ccc(NC(=O)c2cc(F)cc(F)c2)cc1Cl	inactive

Reference: PubChem BioAssay AID493073 (Broad Institute, 2011)
